Assay results from PubChem BioAssay AID588342 (National Center for Advancing Translational Sciences (NCATS), 2011).
Several values for one entry are separate records, joined by “and”; a condition that tells them apart may be missing. Equal values may be shown once. Out of some 360,000 compounds screened, about 25,000 (6.9%) were called active. Roughly 9% stayed inconclusive and do not appear here. This is one part of a sample in which actives are shown more often than they occur. The call rests on the fitted dose curve; in most records, active means well fitted inhibition curve with a large enough effect; inconclusive means small, poorly fitted or top-dose-only effect; inactive means flat fitted curve, though single readings scatter. Some structures have more than one record in an assay (separate samples or runs), and their calls can disagree.

target: Luciferin 4-monooxygenase (Photinus pyralis) (UniProt P08659); assay: qHTS profiling assay for firefly luciferase inhibitor/activator using purifed enzyme and Km concentrations of substrates (counterscreen for miR-21 project); details: purified FLuc, luminescence inhibition; series mostly up to 57.5 µM; activity change, negative = inhibition: at the top concentration; further: nearly all actives have a fitted effect of over 55% in size;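 on activity change, negative = inhibition: plate controls were vehicle for no effect and reference inhibitor for full effect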
Outline: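 Biochemical qHTS of compounds, final roughly 60 µM downward over six points, against 10 nM purified firefly luciferase using Km concentrations of substrates (10 uM D-luciferin, 10 uM ATP) in Tris acetate pH 7.5 buffer; luminescence output.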
Potency means the concentration at half of the fitted maximal effect.

Chain of Luciferin 4-monooxygenase (Photinus pyralis) (P08659 whole entry, looked up): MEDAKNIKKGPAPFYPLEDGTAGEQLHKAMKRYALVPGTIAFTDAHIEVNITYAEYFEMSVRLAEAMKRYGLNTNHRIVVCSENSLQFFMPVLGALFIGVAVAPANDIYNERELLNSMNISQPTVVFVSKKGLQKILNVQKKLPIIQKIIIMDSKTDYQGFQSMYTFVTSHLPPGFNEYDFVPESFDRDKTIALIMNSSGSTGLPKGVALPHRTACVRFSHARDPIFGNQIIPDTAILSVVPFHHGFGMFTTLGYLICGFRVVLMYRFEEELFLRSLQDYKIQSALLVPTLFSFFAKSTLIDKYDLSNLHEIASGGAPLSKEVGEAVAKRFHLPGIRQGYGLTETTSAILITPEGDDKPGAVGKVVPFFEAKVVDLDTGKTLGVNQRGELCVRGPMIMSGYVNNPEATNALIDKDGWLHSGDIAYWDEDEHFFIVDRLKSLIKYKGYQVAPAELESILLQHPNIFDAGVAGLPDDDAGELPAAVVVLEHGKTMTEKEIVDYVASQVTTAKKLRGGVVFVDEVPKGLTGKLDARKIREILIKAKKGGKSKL

Row | Compound | Potency | activity change, negative = inhibition
1 | CCOc1cc(/C=C2\SC(N3CCCC(C)C3)=NC2=O)ccc1O (stereo not given) | 9.53 µM (active) | 
2 | CS(=O)(=O)N1CCN(C(=O)Cc2ccccc2)CC1 |  | 3.89% (inactive)
3 | O=C(/C=C/c1ccccc1[N+](=O)[O-])OCC(=O)N1CCCC1 |  | -2.54% (inactive)
4 | Cc1oc(-c2ccccc2)nc1Cn1c(SCc2cccc(C(F)(F)F)c2)nc2cccnc21 |  | -14.9% (inactive)
5 | Cc1cc2c(cc3c(SCc4nc(-c5ccccc5)oc4C)nnc(C)n32)o1 |  | -1.75% (inactive)
6 | CCSc1nnc(-c2cc3c(s2)-c2ccccc2CC3)o1 | 10.7 µM (active) | 
7 | O=C(O)c1cccc(NC(=O)c2cc(-c3cccc(Cl)c3)nc3ccccc23)c1 | 16.9 µM (active) | 
8 | CC12C(=O)N(c3ccccc3)C(=O)C1C(c1ccccc1)N1CCCN12 (stereo not given) |  | 0.0847% (inactive)
9 | CCOC(=O)c1cc2c(=O)n3ccccc3nc2n(CC2CCCO2)c1=NC(=O)c1ccccc1Br (stereo not given) |  | -2.15% (inactive)
10 | COC(=O)Cc1csc(Nc2c(C)n(C)n(-c3ccccc3)c2=O)n1 |  | 0.205% (inactive)
11 | Cc1ccc(F)cc1NC(=O)CCSc1nc(-c2ccco2)cc(C(F)(F)F)n1 |  | -0.691% (inactive)
12 | COc1ccc(-c2cc(C(=O)N(C)Cc3ccccc3)c3ccccc3n2)cc1 | 10.7 µM (active) | 
13 | O=C(O)c1ccc2c(c1)N(Cc1ccc(F)cc1)C(=O)c1ccccc1S2=O (stereo not given) |  | -16.8% (inactive)
14 | C/C(=N\NC(=O)c1nc(C)cc(C)n1)c1ccccc1 | 12 µM (active) | 
15 | COc1ccc(-c2nnc(SCC(=O)Nc3ccc(C(C)C)cc3)nc2-c2ccc(OC)c(OC)c2)cc1OC |  | 4.68% (inactive)
16 | CCOC(=O)C(=O)Nc1nc(-c2ccccc2)c(CC)s1 |  | 3.83% (inactive)
17 | Cc1ccc(S(=O)(=O)Nc2ccc3ncccc3c2)cc1 |  | -1.82% (inactive)
18 | CC(C)NS(=O)(=O)c1ccc(OCC(=O)Nc2ccc3c(c2)OCCO3)cc1 |  | 3.95% [at 2.3 µM] (inactive)
19 | CC1(C)CC(N2CCN(C(c3ccccc3)c3ccccc3)CC2)=CC(=[N+]2CCCCC2)C1 |  | 1.86% (inactive)
20 | O=C(NCCc1ccc(F)cc1)c1ccc2nccnc2c1 | 8.49 µM (active) | 
21 | COc1ccc(C(=O)N[C@H](C(=O)NCc2ccccc2)C(C)C)cc1 |  | 0.173% (inactive)
22 | COc1ccc(C(=O)Nc2c(Cl)cc(Cl)cc2C(=O)N2CCC(C)CC2)cc1 |  | 1.11% (inactive)
23 | COc1ccc(-c2nc3scc(CCNS(=O)(=O)c4cc(F)ccc4OC)n3n2)cc1OC |  | -15.7% (inactive)
24 | COc1ccc(N2CCN(C(=O)c3c(C)oc4nc(C)nc(N5CCCC5)c34)CC2)cc1 |  | 6.34% (inactive)
25 | COc1ccc(-c2noc(C(C)NS(=O)(=O)c3ccc(NC(C)=O)cc3)n2)cc1 (stereo not given) |  | -1.43% (inactive)
26 | NS(=O)(=O)c1cc(C(=O)OCC(=O)NNC(=O)c2ccccc2)ccc1Cl |  | 2.64% (inactive)
27 | Cc1cc(C)cc(NC(=O)CCS(=O)(=O)c2cc3c4c(c2)CCN4C(=O)CC3)c1 |  | -1.85% (inactive)

Row | Compound | Potency | activity change, negative = inhibition
28 | COC(=O)c1sc(NC(=O)c2csc3c2CCCC3)nc1C | 2.39 µM (active) | 
29 | CC(=O)c1cccc(NC(=O)C2CCN(C(=O)c3ccccc3Cl)CC2)c1 |  | 2.84% (inactive)
30 | CCOCCCn1c(NN)nc2ccccc2c1=O |  | 4.5% (inactive)
31 | O=C(CSc1ccc(-c2ccco2)nn1)Nc1cccc(F)c1 | 12 µM (active) | 
32 | CNC(=O)CN1C(=O)c2cccnc2Sc2ccccc21 |  | -6.05% (inactive)
33 | CS(=O)(=O)N1CCN(c2cccc(Cl)n2)CC1 |  | -0.219% (inactive)
34 | O=C(Nc1ccc(Cl)cc1)Nc1ccc(Oc2cccnc2)nc1 |  | -28.9% (inactive)
35 | O=C(Nc1cccc(F)c1)NC1CCCCCCC1 | 15.1 µM (active) | 
36 | COc1ccc(OC)c(NC(=O)CN2CCCN(Cc3cc(C)ccc3C)S2(=O)=O)c1 |  | -1.23% (inactive)
37 | CCCCSc1nnc2c(n1)OC=Nc1ccccc1-2 | 23.9 µM (active) | 
38 | CCOc1ccc(-c2cc(C)n3nc(C(=O)Nc4ccc(C)c(C)c4)cc3n2)cc1 |  | 2.77% (inactive)
39 | CCCOc1ccc(C(=O)Nc2ccc3oc(-c4cccc(Cl)c4Cl)nc3c2)cc1 |  | -4.27% (inactive)
40 | COc1cc2sc(C)nc2cc1C |  | -2.95% (inactive)
41 | COc1ccc(N=C(C)c2sc3ccccc3c2O)cc1 | 0.601 µM (active) | 
42 | Cn1c(S(=O)(=O)O)nc2ccccc21 |  | 7.69% (inactive)
43 | O=C(COC(=O)C1(c2ccc(F)cc2)CCCC1)N1CCNC1=O |  | 2.21% (inactive)
44 | Cc1cc(C)c(NC(=O)CS(=O)CC(=O)Nc2cccnc2)c(C)c1 (stereo not given) |  | 0.546% (inactive)
45 | CCCCc1ccc(NC(=O)CN2C(=O)NC(Cc3ccccc3)C2=O)cc1 (stereo not given) |  | 1.04% (inactive)
46 | Oc1ccc(-c2nc3ccc(Cl)cn3c2Nc2ccc3c(c2)OCO3)cc1 |  | -17.2% (inactive)
47 | CCOC(=O)Cc1csc(NC(=O)Nc2ccccc2)n1 | 12 µM (active) | 
48 | CN(C(=O)CSc1nnc(-c2ccc(C(C)(C)C)cc2)n1C)C1CCS(=O)(=O)C1 (stereo not given) | 15.1 µM (active) | 
49 | COc1ccccc1-c1nnc(NC(=O)c2cccc(N3C(=O)CCC3=O)c2)o1 | 19 µM (active) | 
50 | Cc1cc(O)c(C(c2ccccc2)N2CCN(c3ccccc3F)CC2)c(=O)n1Cc1ccco1 (stereo not given) |  | -13.9% (inactive)
51 | COc1ccc(CCNC(=O)CCCCn2c(=O)c3ccccc3n(Cc3ccccc3)c2=O)cc1OC |  | 1.96% (inactive)
52 | Cc1ccc(Cl)cc1NC(=O)CCC(=O)N1CC(C)Sc2ccccc21 (stereo not given) |  | -4.47% (inactive)
53 | O=C(NNC(=O)c1ccco1)Nc1ccccc1 |  | 0.191% (inactive)
54 | C/C(=N\NC(=O)c1ccccc1F)c1ccccn1 | 2.39 µM (active) | 

Row | Compound | Potency | activity change, negative = inhibition
55 | O=C(CSc1nnc(-c2ccncc2)n1-c1ccccc1)Nc1ccc(Cl)c(Cl)c1 |  | -1.04% (inactive)
56 | COc1ccc(-c2cc(C(=O)Nc3sc4c(c3C(N)=O)CCCC4)no2)cc1 |  | -17.3% (inactive)
57 | COc1ccc([C@H]2CC(=O)C=C(c3ccc(CO)cc3)C2)cc1 |  | -1.03% (inactive)
58 | Cc1ccc(NC(=O)CCC(=O)N/N=C/c2ccco2)c(C)c1 |  | -0.493% (inactive)
59 | O=c1c2c(nc3n1CCCCC3)sc1c(O)cccc12 | 4.26 µM (active) | 
60 | COc1ccc(Nc2ncnc3sc(C)cc23)cc1 | 16.9 µM (active) | 
61 | COc1ccc(NS(=O)(=O)c2cc3c4c(c2)CC(=O)N4CCC3)cc1Cl |  | -10.1% (inactive)
62 | CCOc1ccc(NC(=O)c2ccc(NC(=O)COC(=O)c3ccc(NC(=O)CC#N)cc3)cc2)cc1 |  | -17.1% (inactive)
63 | COc1ccc(NC(=O)COC(=O)c2ccncc2)c(OC)c1 |  | -0.378% (inactive)
64 | CC(C)c1ccc(NC(=O)c2ccc3c(O)c(S(=O)(=O)c4ccccc4)c(=O)[nH]c3c2)cc1 | 1.51 µM (active) | 
65 | Cc1nn(Cc2ccc(Cl)cc2)c(Cl)c1/C=N/NC(=O)CNc1ccccc1F |  | 0.928% (inactive)
66 | COc1ccccc1-c1cc(C(F)(F)F)nc(S(=O)(=O)CCCC(=O)Nc2cc(C)ccc2O)n1 |  | 2.47% (inactive)
67 | COc1ccc(NC(=S)NC2CCS(=O)(=O)C2)cc1 (stereo not given) |  | 3.48% (inactive)
68 | N#Cc1ccc(C2=CC(=O)C[C@H](c3ccc(Cl)cc3)C2)cc1 |  | -16.3% (inactive)
69 | CCOC(=O)C1CCCN(CC(=O)Nc2cc(C)c3c(=O)oc4ccccc4c3n2)C1 (stereo not given) |  | -2.78% (inactive)
70 | Cc1c(NC(=O)CSc2nnc(-c3cccnc3)n2N)c(=O)n(-c2ccccc2)n1C |  | 5.52% (inactive)
71 | Cc1cccc(NC(=O)Cn2c(C(F)(F)F)nc3ccccc32)c1C |  | 3.57% (inactive)
72 | CCc1ccccc1NC(=O)c1ccc2snnc2c1 |  | -1.29% (inactive)
73 | CCOc1ccccc1N(C)C(=O)c1cc2c(s1)-c1ccccc1OC2 |  | -17.2% (inactive)
74 | Nc1nc(SCC(=O)NCCN2CCOCC2)nc2sc3c(c12)CCC3 |  | -15.9% (inactive)
75 | Cc1c(CNC(C)c2ccccc2)c(C(=O)O)c(C)n1Cc1c(F)cccc1Cl (stereo not given) |  | -7.24% (inactive)
76 | CCOCCCNC(=O)c1c(NC(=O)Cc2coc3c(C)c(C)ccc23)sc2c1CCC2 |  | -13.5% (inactive)
77 | NC(=O)C1CCN(C(=O)c2cn(-c3ccccc3)nc2-c2cccnc2)CC1 |  | -10.3% (inactive)
78 | Cc1nnsc1C(=O)Nc1cccc(Cl)c1C |  | -3.55% (inactive)
79 | O=C(CSc1nnc(N2CCOCC2)n1-c1cccc(F)c1)N1CCN(c2ccccn2)CC1 |  | 1.86% (inactive)
80 | CSc1ccc(CCNC(=O)c2ccc3c(c2)nc2n3CCOC2)cc1 |  | -18.1% (inactive)
81 | CN(CC(=O)Nc1ccccc1C(F)(F)F)C(=O)Cc1ccccc1F |  | 0.869% (inactive)

Row | Compound | Potency | activity change, negative = inhibition
82 | COC(=O)c1ccc(NC(=O)c2cccc3c2C(=O)N(C2CCCCC2)C3)cc1 |  | 0.21% (inactive)
83 | CC(=O)NC1C(Oc2ccc(C)cc2)OC2COC(c3ccco3)OC2C1O (stereo not given) |  | 2.15% (inactive)
84 | CCOC(=O)N1CCC(NC(=O)c2ccc3nc(N4CCOCC4)sc3c2)CC1 |  | -1.13% (inactive)
85 | Cc1cc(C)nc(NS(=O)(=O)c2ccc(NC(=O)c3cc(=O)c4ccc(C)c(C)c4o3)cc2)n1 |  | -19.3% (inactive)
86 | Cc1cccc(C2=N/C(=C/c3cccs3)C(=O)O2)c1 | 2.69 µM (active) | 
87 | C/C(=N\c1nc2ccccc2n1C)c1cc(Cl)ccc1O |  | 1.93% (inactive)
88 | Cc1ccc(S(=O)(=O)n2nc(-c3ccc(Cl)cc3)nc2NCc2ccccc2)cc1 |  | -1.94% (inactive)
89 | CCN(CCCNC(=O)CSc1cc(=O)n(C)c2cc(Cl)ccc12)c1cccc(C)c1 |  | -14.8% (inactive)
90 | CC(OC(=O)CNC(=O)c1cccc(F)c1)C(=O)NC1CCCCC1C (stereo not given) |  | -0.117% (inactive)
91 | COc1ccccc1CNS(=O)(=O)c1cc(C(=O)NCc2ccccn2)c(Cl)cc1Cl |  | 1.54% (inactive)
92 | O=C(O)CCn1c(O)c(C=C2N=c3ccccc3=N2)sc1=S | 1.07 µM (active) | 
93 | O=C(c1cccc(Br)c1)N1CCN(Cc2cc(=O)n3nc(-c4ccccc4)sc3n2)CC1 |  | -2.55% (inactive)
94 | COc1ccc(Nc2ncnc3ccc(Br)cc23)c(OC)c1 | 26.9 µM (active) | 
95 | COc1ccccc1C(=O)Nn1cnnc1 |  | 6.9% (inactive)
96 | O=C1C=C(c2ccnc3cc(Cl)ccc23)C[C@@H](c2ccc3c(c2)OCO3)C1 |  | 2.17% (inactive)
97 | C[C@H](NC(=O)NCCc1ccccc1)C(=O)O |  | -5.46% (inactive)
98 | CN(Cc1ccco1)S(=O)(=O)c1nnc(NC(=O)c2ccccc2)s1 | inactive and 23.9 µM (active) | 
99 | O=C(CN1CCCSc2ccccc21)N1CCN(S(=O)(=O)c2ccccc2)CC1 |  | 1.35% (inactive)
100 | Cc1cccc(OCC(=O)NCC(=O)N/N=C/c2ccc(N(C)C)cc2)c1 |  | -2.61% (inactive)
101 | O=C(CN1c2ccccc2S(=O)(=O)c2ccccc21)Nc1cccc(C(F)(F)F)c1 |  | -2.21% (inactive)
102 | COc1ccc(Cn2ccc3nc(C)c(C(=O)Nc4ccc(C)c(F)c4)cc3c2=O)cc1 |  | 3.84% (inactive)
103 | COc1ccc(C(=O)NC(=S)NNC(=O)c2c(-c3ccccc3)noc2C)cc1 |  | -0.585% (inactive)
104 | COc1cc(Cl)c(C)cc1NC(=O)CSc1nnc(-c2ccco2)n1CC(C)C |  | -17.6% (inactive)
105 | Cc1ccn2c(=O)c(C(=O)NCCC3=CCCCC3)c(O)nc2c1 |  | 6.04% (inactive)
